The record followed here is the supplement of paper PMC10338343.

± gives the standard deviation.

One test deals with MILI (PIWIL2) piRISC loaded with L1MC piRNA (26 nt). Nature of the test: pre-steady-state target cleavage rate (min^-1); guide: L1MC piRNA 5'p-UAACUAAAUACUAUGCAAGCUGUAGG; MIWI and MILI are mouse PIWI proteins and EfPiwi is from a freshwater sponge; tags in brackets are library labels; higher = faster piRNA-guided slicing of the target. The note with it: auxiliary factor: 500 nM mouse GTSF1. The method, then: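 Cleave-'n-Seq: a library of target RNAs (target site embedded in constant flanks, ACAGCATTCCGCGTTAGTGATATCCG... 5' flank; DNA-blocked outside the site) at 0.1 nM was incubated with 1 nM active mouse MILI or MIWI piRISC (synthetic 5'-monophosphorylated piRNA guide) with or without 500 nM mouse GTSF1 at 33 °C for 1 min to 16 h. Uncleaved targets were sequenced and normalised to non-target controls, and the pooled three trials were fitted to a burst-and-steady-state model to give the pre-steady-state cleavage rate (min^-1; k3 is constrained to at most 1e-4). Sequence is the target site only; target names encode pairing extent (gX:gY) and contiguous / 1-mismatch / 2-mismatch / bulge geometry. Fits with R² ≤ 0 are excluded.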
Consider UCCUCCAACAGCUUGCUUAGUAUUUAGUUA, for which the “pre-steady-state target cleavage rate” value stood at 0.262 ± 0.017.

Take UCCUGGAUCUGCUUGCAUAGUAUUUAGUUA: the “pre-steady-state target cleavage rate” value was found to be 0.229 ± 0.016.

As for UCCUGGAUCAGCUUGCAUAGUUAUUUAGUUA, the “pre-steady-state target cleavage rate” value amounted to 0.00888 ± 0.004.

In the case of UCCUGGAUGAGGUUGCAUAGUAUUUUGUUA, the “pre-steady-state target cleavage rate” value was found to be 0.0801 ± 0.024.

UCCUGGAUGUCCUUGCAUAGUAUCUAGUUA: the “pre-steady-state target cleavage rate” value came to 0.12 ± 0.024.

Turning to UCCUGCUAAAGCUUGCAUAGUAUUUAGUUA, the “pre-steady-state target cleavage rate” value was 0.177 ± 0.035.

UCCUGGAUCAGCUUCCUUAGUAUUUAGUUA: the “pre-steady-state target cleavage rate” value turned out to be 0.122 ± 0.018.

On to UCCUGGAUGAGCUUGCAUAGUAUUUAGUUUA, for which the “pre-steady-state target cleavage rate” value turned out to be 0.184 ± 0.02.

With UCCUGGAUGUCGUUGCAUACUAUUUAGUUA, the “pre-steady-state target cleavage rate” value was 0.0161 ± 0.0052.

Turning to UCCUGGUACAGCAUGCAUAGUAUAUAGUUA, the “pre-steady-state target cleavage rate” value stood at 0.241 ± 0.038.

As to UCCUGGAACAGCUUCGAUAGUAUUUAGUAA, the “pre-steady-state target cleavage rate” value came out at 0.167 ± 0.019.

UCCUGCUACAGCUUGCAUAGUUUUUAGUUA: the “pre-steady-state target cleavage rate” value was determined as 0.0767 ± 0.014.

For UCCUCCUACAGCUAGCAUAGUAUUUACAAA, the “pre-steady-state target cleavage rate” value was 0.0849 ± 0.018.

For UCCUGGAACAGCUAUGCAUAGUAUUUAGUUA, the “pre-steady-state target cleavage rate” value amounted to 0.21 ± 0.018.

Consider UCCUGGAUCAGCCUGCAUAGUAUUUAGUUA, for which the “pre-steady-state target cleavage rate” value stood at 0.244 ± 0.026.

Turning to UCCUGGAUGUGCUUGCAUAGUAGUUAGUUA, the “pre-steady-state target cleavage rate” value was determined as 0.0647 ± 0.01.

In the case of UCCUGCUAUCAGCUUGCAUAGUAUUUAGUUA, the “pre-steady-state target cleavage rate” value came out at 0.268 ± 0.022.

Turning to UCCUCCUACACCUUGCAUAGUAAUUAGUUA, the “pre-steady-state target cleavage rate” value was found to be 0.196 ± 0.031.

UCCUGCUACAGCUUCCAUUGUAUUUAGUUA: the “pre-steady-state target cleavage rate” value amounted to 0.157 ± 0.029.

As to UCCUCCUAGAGCUUGCAUAGUAUAUAGUUA, the “pre-steady-state target cleavage rate” value was 0.249 ± 0.029.

Regarding UCCUGGAAGUGCUUGCAUAGUAUUUAGUUA, the “pre-steady-state target cleavage rate” value came out at 0.127 ± 0.013.

Turning to UCCUGGAACAGCUUGCUUAGAAUUUAGUUA, the “pre-steady-state target cleavage rate” value amounted to 0.0285 ± 0.0057.

Still in this test, the particulars now being: auxiliary factor: none (no GTSF1).
In the case of UCCUCCAACAGCUUGCUUAGUAUUUAGUUA, the “pre-steady-state target cleavage rate” value stood at 0.0066 ± 0.0021.

For the sequence UCCUGGAUCUGCUUGCAUAGUAUUUAGUUA, the “pre-steady-state target cleavage rate” value was 0.00944 ± 0.002.

UCCUGGAUCAGCUUGCAUAGUUAUUUAGUUA: the “pre-steady-state target cleavage rate” value came out at 0.00454 ± 0.0027.

For the sequence UCCUGGAUGAGGUUGCAUAGUAUUUUGUUA, the “pre-steady-state target cleavage rate” value turned out to be 0.00402 ± 0.0029.

Turning to UCCUGGAUGUCCUUGCAUAGUAUCUAGUUA, the “pre-steady-state target cleavage rate” value was determined as 0.00287 ± 0.0025.

For UCCUGGAUCAGCUUCCUUAGUAUUUAGUUA, the “pre-steady-state target cleavage rate” value was determined as 0.00478 ± 0.0016.

Turning to UCCUGGAUGAGCUUGCAUAGUAUUUAGUUUA, the “pre-steady-state target cleavage rate” value is 0.0105 ± 0.0031.

As to UCCUGGAUGUCGUUGCAUACUAUUUAGUUA, the “pre-steady-state target cleavage rate” value was 0.00383 ± 0.002.

As for UCCUGGUACAGCAUGCAUAGUAUAUAGUUA, the “pre-steady-state target cleavage rate” value turned out to be 0.00583 ± 0.0028.

Regarding UCCUGGAACAGCUUCGAUAGUAUUUAGUAA, the “pre-steady-state target cleavage rate” value was 0.00446 ± 0.0025.

For UCCUGCUACAGCUUGCAUAGUUUUUAGUUA, the “pre-steady-state target cleavage rate” value worked out at 0.00327 ± 0.0022.

Turning to UCCUGGAUCAGCCUGCAUAGUAUUUAGUUA, the “pre-steady-state target cleavage rate” value stood at 0.0068 ± 0.0031.

On to UCCUGGAUGUGCUUGCAUAGUAGUUAGUUA, for which the “pre-steady-state target cleavage rate” value is 0.0055 ± 0.0027.

UCCUGCUAUCAGCUUGCAUAGUAUUUAGUUA: the “pre-steady-state target cleavage rate” value is 0.00819 ± 0.0029.

For the sequence UCCUCCUACACCUUGCAUAGUAAUUAGUUA, the “pre-steady-state target cleavage rate” value came out at 0.00304 ± 0.0027.

On to UCCUGCUACAGCUUCCAUUGUAUUUAGUUA, for which the “pre-steady-state target cleavage rate” value was found to be 0.00322 ± 0.0022.

For UCCUCCUAGAGCUUGCAUAGUAUAUAGUUA, the “pre-steady-state target cleavage rate” value turned out to be 0.00315 ± 0.0025.

With UCCUGGAAGUGCUUGCAUAGUAUUUAGUUA, the “pre-steady-state target cleavage rate” value came to 0.00836 ± 0.0022.
